The values that follow come from PubChem BioAssay.

Active and inactive are the calls of the source.

Assay [1] relates to Plasmodium falciparum Sir2 (PF13_0152, Sir2A). Put plainly: Plasmodium falciparum Sir2A binding compounds – biochemical, small-molecule microarray, 635 nm fluorescence, primary screen (AID 1098).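 Also: score merges spot fluorescence intensity with its signal-to-noise ratio.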 The conditions noted are these: fluorescence 635 nm, higher = more signal.
Assay [2] is described as follows: probe aDKK1 binding to arrayed compounds – biochemical, biotinylated probe, 635/667 nm fluorescence, primary screen (AID 1099).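 Also: score merges 667nm spot fluorescence with signal to noise across triplicate slides; reference of the scale not given here.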 The following applies: small-molecule microarray, higher = more signal.
Assay [3] can be described thus: probe aCHRDL2 binding to arrayed compounds – biochemical, biotinylated probe, 635/667 nm fluorescence, primary screen (AID 1100). The conditions noted are these: small-molecule microarray, higher = more signal.
Assay [4] in a line: change in splice reporter luminescence, either direction, cell-based, HEK293, spliceosome inhibition project, primary screen (AID 1101).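 Also: HEK293 cells carrying a splicing-competent luciferase reporter gene; test concentration not given here.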 The conditions noted are these: HEK293 splicing luciferase reporter, 24 h, higher = more signal, called active from +8 up or from −8 down. In general terms: A reporter such as luciferase makes a cellular process visible.
Assay [5] deals with Fibroblast growth factor 10 (Homo sapiens) (UniProt O15520). Put plainly: compounds binding fibroblast growth factor 10 – biochemical, small-molecule microarray, 635 nm fluorescence, primary screen (AID 1102). The following applies: FGF10 binding, fluorescence 635 nm, higher = more signal.
Assay [6] concerns glycogen synthase kinase-3 (GSK3A per assay name; protocol says GSK3B). Briefly: compounds binding glycogen synthase kinase-3 – biochemical, small-molecule microarray, 635 nm fluorescence, GSK3A, primary screen (AID 1103). Also: the record names both GSK3A and GSK3B. The following applies: fluorescence 635 nm, higher = more signal.
The target of assay [7] is Epidermal growth factor receptor (Homo sapiens) (UniProt P00533). Briefly: compounds binding epidermal growth factor receptor – biochemical, small-molecule microarray, 635 nm fluorescence, primary screen (AID 1104).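 Also: score merges 667 nm emission intensity with spot signal to noise over triplicate slides.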 The following applies: EGFR binding, higher = more signal.
The target of assay [8] is Follistatin-related protein 3 (Homo sapiens) (UniProt O95633). Briefly: compounds binding follistatin-related protein 3 – biochemical, small-molecule microarray, 635 nm fluorescence, primary screen (AID 1105).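 Also: score merges emission near 667 nm and signal to noise per printed spot across three slides.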 The conditions noted are these: FSTL3 binding, higher = more signal.
The target of assay [9] is Dickkopf-related protein 1 (Homo sapiens) (UniProt O94907). Put plainly: small molecules binding DKK1 protein – biochemical, small-molecule microarray, 635 nm fluorescence scan, primary screen (AID 1106).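 Also: score merges emission near 667 nm with signal to noise over three replicate slides.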 The following applies: higher = more signal.
In assay [10] the test system is Inhibin beta A chain (activin A). Put plainly: small molecules binding activin A – biochemical, small-molecule microarray, 635 nm fluorescence scan, primary screen (AID 1107).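 Also: mouse activin A protein probed at 4.33 µg/mL on printed slides; score merges bound-protein fluorescence near 667 nm with spot signal-to-noise.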 The conditions noted are these: INHBA, higher = more signal.

Chain of Fibroblast growth factor 10 (Homo sapiens) (O15520 whole entry, looked up): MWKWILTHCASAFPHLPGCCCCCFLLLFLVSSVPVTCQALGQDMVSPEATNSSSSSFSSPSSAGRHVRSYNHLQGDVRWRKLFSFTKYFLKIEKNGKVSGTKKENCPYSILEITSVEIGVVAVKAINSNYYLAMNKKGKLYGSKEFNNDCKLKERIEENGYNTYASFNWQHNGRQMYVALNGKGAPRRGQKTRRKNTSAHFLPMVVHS
Chain of Dickkopf-related protein 1 (Homo sapiens) (O94907 whole entry, looked up): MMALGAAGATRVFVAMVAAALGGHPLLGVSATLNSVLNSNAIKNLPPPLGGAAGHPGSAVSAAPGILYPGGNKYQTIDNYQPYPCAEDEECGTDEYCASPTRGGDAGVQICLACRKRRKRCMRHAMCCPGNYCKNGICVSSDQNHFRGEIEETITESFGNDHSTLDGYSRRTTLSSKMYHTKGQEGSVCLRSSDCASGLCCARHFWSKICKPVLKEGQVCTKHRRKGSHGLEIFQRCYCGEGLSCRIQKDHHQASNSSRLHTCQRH
Chain of Epidermal growth factor receptor (Homo sapiens) (P00533 whole entry, looked up): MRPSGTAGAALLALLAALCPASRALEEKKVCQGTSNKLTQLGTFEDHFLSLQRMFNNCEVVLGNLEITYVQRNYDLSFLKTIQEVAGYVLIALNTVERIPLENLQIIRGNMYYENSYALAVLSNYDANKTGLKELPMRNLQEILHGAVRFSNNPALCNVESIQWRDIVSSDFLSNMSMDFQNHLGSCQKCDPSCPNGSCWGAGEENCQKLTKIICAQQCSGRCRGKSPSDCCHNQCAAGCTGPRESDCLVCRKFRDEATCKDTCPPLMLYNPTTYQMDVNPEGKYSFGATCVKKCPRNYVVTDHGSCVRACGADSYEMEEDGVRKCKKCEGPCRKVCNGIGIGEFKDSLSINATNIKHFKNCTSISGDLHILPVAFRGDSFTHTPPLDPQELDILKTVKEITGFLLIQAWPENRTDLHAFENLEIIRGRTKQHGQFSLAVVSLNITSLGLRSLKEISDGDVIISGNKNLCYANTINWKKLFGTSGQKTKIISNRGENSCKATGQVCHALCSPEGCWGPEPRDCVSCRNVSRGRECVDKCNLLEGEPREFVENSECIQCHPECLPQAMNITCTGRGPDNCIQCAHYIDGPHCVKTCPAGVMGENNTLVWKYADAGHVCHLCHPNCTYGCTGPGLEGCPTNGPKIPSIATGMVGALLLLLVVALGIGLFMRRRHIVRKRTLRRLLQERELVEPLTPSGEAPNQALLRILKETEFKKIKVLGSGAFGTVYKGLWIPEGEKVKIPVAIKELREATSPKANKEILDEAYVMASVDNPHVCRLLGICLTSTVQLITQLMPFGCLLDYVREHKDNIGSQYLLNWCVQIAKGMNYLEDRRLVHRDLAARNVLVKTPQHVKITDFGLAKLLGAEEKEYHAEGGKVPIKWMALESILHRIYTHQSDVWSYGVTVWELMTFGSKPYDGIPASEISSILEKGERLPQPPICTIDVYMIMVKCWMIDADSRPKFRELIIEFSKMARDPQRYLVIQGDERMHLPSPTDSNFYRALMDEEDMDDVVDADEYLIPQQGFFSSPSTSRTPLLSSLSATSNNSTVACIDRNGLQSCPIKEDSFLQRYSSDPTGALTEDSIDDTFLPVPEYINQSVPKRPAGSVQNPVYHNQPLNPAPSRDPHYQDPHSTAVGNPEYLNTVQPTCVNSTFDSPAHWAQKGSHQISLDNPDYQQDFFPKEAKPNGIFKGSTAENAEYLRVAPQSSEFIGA
Chain of Follistatin-related protein 3 (Homo sapiens) (O95633 whole entry, looked up): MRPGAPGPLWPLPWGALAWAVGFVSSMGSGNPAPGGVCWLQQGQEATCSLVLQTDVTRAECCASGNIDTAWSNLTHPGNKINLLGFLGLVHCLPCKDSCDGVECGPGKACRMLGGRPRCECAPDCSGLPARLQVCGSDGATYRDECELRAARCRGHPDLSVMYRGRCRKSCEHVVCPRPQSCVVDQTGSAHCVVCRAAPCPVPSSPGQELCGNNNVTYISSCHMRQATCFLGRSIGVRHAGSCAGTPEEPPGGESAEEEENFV

On to `COCCOC(=O)N1C(=O)[C@@]2(c3cc(C#CC4=CCCCC4)ccc31)[C@H](c1ccc(OCCO)cc1)N1[C@H](c3ccccc3)[C@H](c3ccccc3)OC(=O)[C@H]1[C@@H]2C(=O)N1CCc2cc(OC)c(OC)cc2C1`, for which the composite z-score in assay [1] came out at 0.774; in assay [2], 0.645; in assay [3], 0.538; in assay [5], 1.09; in [6] it was 1.3; in assay [7], 0.707. Besides, the composite z-score in assay [8] was 1.39; in [9], 1.13; in assay [10], 0.942. In assay [4], the z-score was -0.992 (inactive).

Turning to `[N-]=[N+]=NCc1ccccc1[C@H]1OC(c2ccc(OCCCO)cc2)=N[C@@]1(Cc1ccccc1)C(=O)N1CCCCC1`, the composite z-score worked out at 1.14 in assay [1]; 0.344 in [2]; 0.574 in assay [3]; 1.34 in [5]; 1.3 in assay [6]; 0.0201 in [7]. Also, the composite z-score in assay [8] was 0.79; in [9] it was 0.428; in [10] it was 0.522. In assay [4], the z-score was -1.05 (inactive).

`[N-]=[N+]=NCc1ccccc1[C@@H]1OC(c2ccc(OCCCO)cc2)=N[C@]1(CCS(=O)(=O)c1ccccc1)C(=O)N1CCCCC1`: the composite z-score in [1] is 1.65; in assay [2], 0.0798; in assay [3] it was 0.904; in [5] it was 0.828; in assay [6], 1.29; in assay [7], 0.453. Further, the composite z-score in [8] is 1.19; in assay [9], -0.154; in [10] it was 1.08. For the same molecule, the z-score in assay [4] is -0.162 (inactive).

For `COC(=O)[C@@]1(Cc2ccc(F)cc2)[C@H]2c3cc(C(=O)N(C)C)n(Cc4cc(C)n(C)n4)c3C[C@H]2CN1C(=O)c1ccccc1`, the composite z-score in assay [1] was 1.16; in [2], 1.2; in assay [3], 1.19; in assay [5], 1.17; in [6], 0.716; in assay [7], -0.0733. The composite z-score came out at 0.386 in assay [8], 0.0455 in [9] and 0.609 in [10]. Moreover, in assay [4], the z-score is -1.99 (inactive).

Consider `C=C(/C(=C/C[C@H](OC(C)=O)c1ccc(OCCO)cc1)c1cc(C(=O)OC)ccc1OC)C(C)C`, for which the composite z-score was 1.53 in assay [1]; 0.0971 in assay [2]; -0.188 in assay [3]; 1.12 in [5]; 0.451 in assay [6]; -0.296 in assay [7]. For the same molecule, the values for the composite z-score in [8], in [9] and in [10] were 0.647, 0.196 and 0.326, respectively. Further, the z-score in assay [4] was -0.045 (inactive).

Regarding `COCC(=C=CC[C@H](O)c1cccc(OCCO)c1)CCO`, the composite z-score in assay [1] is 0.34; in assay [2] it was -0.0405; in assay [3], -0.101; in assay [5], 0.569; in assay [6], -0.218; in assay [7] it was -0.0436. Besides, the composite z-score was found to be 0.688 in assay [8], 0.0241 in [9] and 0.177 in assay [10]. For the same molecule, in [4], the z-score was 0.105 (inactive).

As to `CC#CC(=O)Oc1ccc(Br)cc1C=CC(=O)OCC`, the composite z-score in assay [1] is -0.384; in [2] it was 0.321; in assay [3] it was 0.481; in assay [5], -0.0853; in assay [6], -0.108; in assay [7], -0.257. Moreover, the composite z-score in [8] is 0.137; in assay [9], -0.382; in [10] it was 1.24. Further, in assay [4], the z-score was 1.07 (inactive).

Consider `COC(=O)[C@@]1(CCC(=O)OC(C)(C)C)N=C(c2ccc(OCCCO)cc2)O[C@H]1c1ccccc1`, for which the composite z-score in assay [1] was 1.22; in assay [2] it was 0.592; in [3], 0.997; in assay [5], -0.19; in assay [6] it was -0.0344; in assay [7], -1.03. Also, the composite z-score in [8] was -0.808; in [9], -0.239; in assay [10], 0.501. For the same molecule, the z-score in assay [4] is 0.509 (inactive).

For the molecule `COC(=O)c1c(CC[C@@H](CO)NC(=O)N[C@@H](Cc2ccccc2)Cn2cc(-c3ccccn3)nn2)oc(C(=O)N2CCOCC2)c1C(=O)OC`, the composite z-score in assay [1] was 0.327; in [2] it was -0.299; in assay [3] it was -0.247; in [5], 0.136; in assay [6], -0.27; in [7], -0.002. The values for the composite z-score in assay [8], in assay [9] and in assay [10] were 0.172, -0.296 and 0.119, respectively. Also, in assay [4], the z-score was 0.373 (inactive).

As to `C=CCOC(=O)[C@H]1[C@@H]2C(=O)O[C@@H](c3ccccc3)[C@@H](c3ccccc3)N2[C@@H](c2ccc(OCCOC(=O)[C@@H]3C[C@@H]4C(=O)N5CCC[C@H]5C(=O)N4[C@@H]3c3cccc(OCCO)c3)cc2)[C@]12C(=O)Nc1ccc(I)cc12`, the composite z-score in [1] is 1.59; in assay [2], -0.214; in [3], -0.158; in assay [5], 1.42; in assay [6] it was 1.15; in [7], 0.702. For the same molecule, the composite z-score in assay [8] is 1.39; in assay [9] it was 1.2; in [10], 0.76. For the same molecule, in [4], the z-score is 0.0567 (inactive).

With `CC(CO)N1C(=O)[C@@H]2C3C(=O)OCCC/C=C\[C@H]3OC23C=CCN(CCN2CCOCC2)C(=O)[C@@H]13` (stereo not given in full), the composite z-score in [1] was 0.238; in [2] it was -0.412; in assay [3] it was -0.48; in assay [5] it was 0.516; in [6] it was 0.494; in assay [7], -0.493. Besides, the composite z-score came out at 0.124 in assay [8], 0.281 in assay [9] and 0.693 in assay [10]. Also, the z-score in assay [4] was -0.669 (inactive).

With `C=CCC(OC(C)=O)[C@@H]1[C@@H](N(Cc2cc3ccccc3o2)C(=O)Cc2ccc(OC)cc2)c2cc(OCCCO)ccc2N1C(=O)c1ccc2ccccc2c1` (stereo not given in full), the composite z-score in assay [1] was 1.02; in assay [2], -0.172; in assay [3], 0.395; in [5], -0.0205; in [6], -0.683; in assay [7], -0.536. Moreover, the composite z-score in assay [8] was -0.0573; in assay [9] it was -0.306; in assay [10], 1.16. Further, the z-score in assay [4] was -0.564 (inactive).

Regarding `O=C1O[C@H](c2ccccc2)[C@H](c2ccccc2)N2[C@H]1[C@@H](C(=O)NC[C@H](O)c1ccccc1)[C@]1(C(=O)Nc3ccccc31)[C@H]2c1ccc(O)cc1`, the composite z-score in assay [1] is 0.758; in assay [2] it was -0.0713; in assay [3], 0.489; in assay [5], 1.3; in assay [6] it was 0.476; in assay [7], 0.555. Besides, the values for the composite z-score in assay [8], in assay [9] and in assay [10] were 0.749, 0.964 and -1.04, respectively. In addition, the z-score in [4] was -0.4 (inactive).

Regarding `CS(=O)(=O)CCOC(=O)C1=CC(CCCO)=CC(C2CC2)N(Cc2cc3c(cc2Br)OCO3)C=C1C(=O)OCCS(C)(=O)=O` (stereo not given), the composite z-score in assay [1] was 0.405; in assay [2], 0.049; in assay [3], 0.49; in assay [5] it was 0.615; in assay [6] it was 0.28; in [7] it was -0.0183. Besides, the composite z-score in [8] turned out to be 0.258; in assay [9], 0.322; in assay [10], 1.33. In assay [4], the z-score is 1.22 (inactive).

As to `COC(=O)[C@@]1(Cc2ccccc2)[C@H]2c3cc(C(=O)N(C)C)n(CCc4c[nH]c5ccc(O)cc45)c3C[C@H]2CN1C(=O)c1ccccc1`, the composite z-score in assay [1] was 0.0625; in assay [2], 0.665; in assay [3] it was 1.2; in [5], 0.288; in [6], 0.435; in assay [7], 0.121. Also, the composite z-score is 0.594 in assay [8], -0.0414 in assay [9] and 1.3 in assay [10]. Besides, the z-score in assay [4] was -1.99 (inactive).

On to `[N-]=[N+]=Nc1ccccc1C[C@@]1(C(=O)N2CCCCC2)N=C(c2ccc(OCCCO)cc2)O[C@@H]1c1ccccc1`, for which the composite z-score is 1.18 in [1]; 0.901 in assay [2]; 1.07 in [3]; 0.465 in assay [5]; 1.29 in assay [6]; -0.209 in [7]. In addition, the composite z-score is 0.112 in assay [8], -0.174 in assay [9] and 0.803 in assay [10]. Further, the z-score in assay [4] is -0.969 (inactive).
